This is an account of results in PubChem BioAssay AID624273 (Broad Institute, 2012).

Each structure is given as a SMILES string. Out of some 1,000 compounds screened, about 230 (23%) were called active. About 1% were inconclusive and are not listed. Some of the results follow. Entries with a potency or affinity are not part of this list. Values without a mark were called inactive. The rule behind the calls is not given here.

The target of the test is Long-chain-fatty-acid--AMP ligase FadD28 (Mycobacterium tuberculosis (strain ATCC 25618 / H37Rv)) (UniProt P9WQ59). In words: inhibitors of FadD28 bisubstrate probe binding, dose response, biochemical, fluorescence polarization, cherry-pick (AID 624273). To be noted: series mostly up to 50 µM; activity change, negative = inhibition: at the top concentration.
Long-chain-fatty-acid--AMP ligase FadD28 (Mycobacterium tuberculosis (strain ATCC 25618 / H37Rv)), sequence (P9WQ59 whole entry, looked up): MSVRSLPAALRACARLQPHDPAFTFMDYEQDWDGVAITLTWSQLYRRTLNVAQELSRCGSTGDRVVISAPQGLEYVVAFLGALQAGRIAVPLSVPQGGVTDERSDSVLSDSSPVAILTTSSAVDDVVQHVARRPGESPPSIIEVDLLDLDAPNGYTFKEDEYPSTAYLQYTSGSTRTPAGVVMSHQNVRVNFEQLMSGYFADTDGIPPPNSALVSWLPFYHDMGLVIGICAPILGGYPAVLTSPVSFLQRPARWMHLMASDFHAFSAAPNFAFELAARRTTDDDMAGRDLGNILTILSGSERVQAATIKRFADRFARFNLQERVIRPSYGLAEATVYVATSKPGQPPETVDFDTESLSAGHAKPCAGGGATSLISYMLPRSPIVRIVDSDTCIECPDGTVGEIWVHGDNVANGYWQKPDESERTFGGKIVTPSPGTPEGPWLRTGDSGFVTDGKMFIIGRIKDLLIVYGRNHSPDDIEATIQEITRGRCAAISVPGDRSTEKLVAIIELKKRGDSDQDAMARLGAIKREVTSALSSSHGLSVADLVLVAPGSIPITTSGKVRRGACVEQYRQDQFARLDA
For `CC(C)CNC(=O)c1cc(S(=O)(=O)N2CCOCC2)ccc1N1CCCC1`, the “activity change, negative = inhibition” value was -5.51%.

For `Cc1ccc(NS(=O)(=O)c2ccc(NC(=O)CN(c3cc([N+](=O)[O-])ccc3C)S(C)(=O)=O)cc2)c(C)c1`, the “activity change, negative = inhibition” value was -0.627%.

In the case of `COC(=O)Cc1cc(=O)n(-c2nc3ccccc3s2)[nH]1`, the “activity change, negative = inhibition” value is -9.29%.

On to `Cc1ccccc1-c1cc2nc(NCc3ccccc3)n(C)c(=O)c2s1`, for which the “activity change, negative = inhibition” value was 10.3%.

Turning to `O=C(/C=C/c1ccco1)Nc1sc2c(c1C(=O)O)CCC2`, the “activity change, negative = inhibition” value was 0.459%.

For `CC(=O)Nc1ccc(NC(=O)CSc2nc3nc(C)cc(C)c3c(=O)[nH]2)cc1`, the “activity change, negative = inhibition” value was -2.41%.

For the compound `CCC(=O)Nc1cccc(-n2nnnc2SCC(=O)c2ccc(C)c(C)c2)c1`, the “activity change, negative = inhibition” value is -13%.

Take `COc1ccc(-n2nnnc2SCC(=O)c2ccc(O)c(O)c2)cc1`: the “activity change, negative = inhibition” value was -12.5%.

On to `CCOc1ccccc1NC(=O)CN(C)S(=O)(=O)c1cnc[nH]1`, for which the “activity change, negative = inhibition” value was -5.79%.

For the compound `Cc1cc(SCNC(=O)c2ccccc2)nc(C(C)C)n1`, the “activity change, negative = inhibition” value was -7.43%.

`COc1ccc(C(C(=O)NC2CCCCC2)N(C(=O)c2sc(C)nc2C)c2ccc(OC)cc2)cc1` (stereo unspecified): the “activity change, negative = inhibition” value is 9.21%.

On to `Cc1c(Cc2ccc3c(c2)OCO3)sc(NC(=O)c2ccc3ccccc3c2)c1C(N)=O`, for which the “activity change, negative = inhibition” value was -7.43%.

With `CCOC(=O)CNC(=O)Cn1cnc2c(cnn2-c2ccc(C)cc2)c1=O`, the “activity change, negative = inhibition” value is -4.81%.

`O=c1c2ccccc2c(-c2ccc(O)cc2)nn1-c1cccc(C(F)(F)F)c1`: the “activity change, negative = inhibition” value was 4.72%.

Consider `CC(C)CN(C(=O)c1ccc(-n2cncn2)c([N+](=O)[O-])c1)C1CCS(=O)(=O)C1` (stereo unspecified), for which the “activity change, negative = inhibition” value is -8.25%.

Turning to `C/C(Cl)=C\Cn1c(O)c(N=O)c2ccccc21`, the “activity change, negative = inhibition” value is 3.06%.

`CC(=O)N1CC2(C)CN(C(C)=O)CC(C)(C1)C2=O`: the “activity change, negative = inhibition” value was -4.73%.

On to `O=C1ON=C(c2cccc([N+](=O)[O-])c2)/C1=C/c1ccc(O)cc1`, for which the “activity change, negative = inhibition” value was -19.1%.

Consider `O=C(O)CC1S/C(=N/N=C/c2ccc(-c3ccc(Cl)c([N+](=O)[O-])c3)o2)NC1=O` (stereo unspecified), for which the “activity change, negative = inhibition” value is -14.3%.

As for `Cc1ccc(-n2cccc2/C=C2/NC(=O)N(CC(=O)Nc3cccc(C)c3)C2=O)cc1`, the “activity change, negative = inhibition” value was -3.09%.

Turning to `COCCNC(=O)C1CCC(CNS(=O)(=O)c2ccc3c(c2)CC(C)N3C(=O)C2CC2)CC1` (stereo unspecified), the “activity change, negative = inhibition” value is -4.61%.

For `COc1ccc(N/C=C(\C2OC(=O)c3ccccc32)[N+](=O)[O-])cc1` (stereo unspecified), the “activity change, negative = inhibition” value was -6.01%.

For `CCOc1cc(C2C(C(=O)OC(C)C)=C(C)N=C3SCCC(=O)N32)ccc1OC(C)=O` (stereo unspecified), the “activity change, negative = inhibition” value was 0.929%.

In the case of `c1ccc2c(C[C@@H]3CNCCN3CC3CCCCC3)cccc2c1`, the “activity change, negative = inhibition” value is 11.1%.

As for `COC(=O)CSc1nc2ccccc2nc1SCC(=O)OC`, the “activity change, negative = inhibition” value was -3.98%.

For `O=[N+]([O-])c1ccc(OCCn2cncn2)cc1`, the “activity change, negative = inhibition” value is -11.1%.

In the case of `COC(=O)c1ccc(Cl)c(NS(=O)(=O)c2ccc3c(c2)OCCO3)c1`, the “activity change, negative = inhibition” value is -4.88%.

In the case of `Cc1cc(C)n(CCN(C)C(=O)CCc2nnc(-c3ccc4c(c3)OCO4)o2)n1`, the “activity change, negative = inhibition” value is -9.68%.

With `CN(C)C=NCCn1c(N2CCOCC2)nc2c1c(=O)n(C)c(=O)n2C`, the “activity change, negative = inhibition” value is -6.64%.

For the compound `O=C(O)CN1CCN(Cc2ccccc2F)C1=O`, the “activity change, negative = inhibition” value was -2.23%.

Consider `C=CCn1c(SCC(N)=O)nnc1-c1cnccn1`, for which the “activity change, negative = inhibition” value is -1.85%.

Regarding `CCOC(=O)c1nc(NCc2cccnc2)c2ccccc2n1`, the “activity change, negative = inhibition” value was 1.8%.

As for `Cc1ccc(S(=O)(=O)N(CC(=O)Nc2cc(C)ccc2C)C(=O)N2CCN(C)CC2)cc1`, the “activity change, negative = inhibition” value is -11.5%.

Turning to `CN(CC(=O)Nc1ccc(Cl)c(C(F)(F)F)c1)C(=O)c1cccnc1Sc1ccccc1`, the “activity change, negative = inhibition” value was 4.04%.

As for `O=C(O)c1c(C(=O)O)c(-c2ccc(Br)cc2)n2c1CSC2`, the “activity change, negative = inhibition” value is -0.118%.

For the compound `CCCC1SCC(C)(C)NC1=O` (stereo unspecified), the “activity change, negative = inhibition” value is -1.99%.

With `Cc1cc(S(=O)(=O)Nc2c(NC3CCCCC3)c3ccccc3oc2=O)ccc1F`, the “activity change, negative = inhibition” value is -1.83%.

Consider `CCCCC(=O)OCC(=O)C1(O)Cc2c(O)c3c(c(O)c2C(OC2CC(NC(=O)C(F)(F)F)C(O)C(C)O2)C1)C(=O)c1c(OC)cccc1C3=O` (stereo unspecified), for which the “activity change, negative = inhibition” value was -20.8%.

On to `CN(Cc1cn(-c2ccccc2)nc1-c1ccc(F)cc1)C(=O)CCC(=O)O`, for which the “activity change, negative = inhibition” value is -1.47%.

Turning to `CCC(C)/C=C(C)/C=C/C1=CC2=C(Cl)C(=O)C(C)(OC(C)=O)C(=O)C2=CO1` (stereo unspecified), the “activity change, negative = inhibition” value was 0.929%.

With `CCC1CCc2c(sc(NC(=O)CSc3nc(-c4ccco4)cc(C(F)(F)F)n3)c2C#N)C1` (stereo unspecified), the “activity change, negative = inhibition” value was -1.63%.

On to `N#Cc1c(NC(=O)c2cccc(S(=O)(=O)Nc3ccc(C(=O)O)cc3)c2)sc2c1CCCC2`, for which the “activity change, negative = inhibition” value was -3.44%.

With `COC1(OC)N=C(N)C2(C#N)C(c3ccc(F)cc3)C12C#N` (stereo unspecified), the “activity change, negative = inhibition” value is -8.68%.

For `CCCN(CC(=O)Nc1ccccc1C)C(=O)CCl`, the “activity change, negative = inhibition” value is 0.101%.

Consider `O=C(CCc1nc2ccccc2c(=O)[nH]1)NCc1ccco1`, for which the “activity change, negative = inhibition” value was -2.48%.

For the compound `Nc1ccc(Cc2ccc(N)c(C(=O)O)c2)cc1C(=O)O`, the “activity change, negative = inhibition” value is -2.36%.

For `O=C(O)Cc1csc(-c2ccccc2)n1`, the “activity change, negative = inhibition” value was -7.8%.

Turning to `CCN(CC)c1nc2n(c(=O)n1)CCO2`, the “activity change, negative = inhibition” value is -1.97%.

`CC(C)(C)c1ccc(Cn2nnc3c(=O)[nH]c(C4CCCN(C(=O)c5ccco5)C4)nc32)cc1` (stereo unspecified): the “activity change, negative = inhibition” value was -8.56%.

Turning to `O=[N+]([O-])c1cc(Cl)ccc1Nc1ccccc1`, the “activity change, negative = inhibition” value was -3.83%.

`Cn1nc([N+](=O)[O-])c(C(C#N)c2nc3ccccc3n2C)c(Cl)c1=O` (stereo unspecified): the “activity change, negative = inhibition” value is -23.1%.
